Common to all, as to parameters: scale not given: direction of the effect not stated beside the values
Assay [1] deals with Protein translocase subunit SecA (Escherichia coli (strain K12)) (UniProt P10408). Put plainly: Assay to Identify E. coli SecA ATPase Inhibitors. Format: functional. The following applies: 30 µM.
The target in assay [2] is T1, Ubiquitin-activating enzyme e1, putative (Leishmania donovani (strain BPK282A1)) (UniProt E9BSI1).
T1 sequence (whole entry): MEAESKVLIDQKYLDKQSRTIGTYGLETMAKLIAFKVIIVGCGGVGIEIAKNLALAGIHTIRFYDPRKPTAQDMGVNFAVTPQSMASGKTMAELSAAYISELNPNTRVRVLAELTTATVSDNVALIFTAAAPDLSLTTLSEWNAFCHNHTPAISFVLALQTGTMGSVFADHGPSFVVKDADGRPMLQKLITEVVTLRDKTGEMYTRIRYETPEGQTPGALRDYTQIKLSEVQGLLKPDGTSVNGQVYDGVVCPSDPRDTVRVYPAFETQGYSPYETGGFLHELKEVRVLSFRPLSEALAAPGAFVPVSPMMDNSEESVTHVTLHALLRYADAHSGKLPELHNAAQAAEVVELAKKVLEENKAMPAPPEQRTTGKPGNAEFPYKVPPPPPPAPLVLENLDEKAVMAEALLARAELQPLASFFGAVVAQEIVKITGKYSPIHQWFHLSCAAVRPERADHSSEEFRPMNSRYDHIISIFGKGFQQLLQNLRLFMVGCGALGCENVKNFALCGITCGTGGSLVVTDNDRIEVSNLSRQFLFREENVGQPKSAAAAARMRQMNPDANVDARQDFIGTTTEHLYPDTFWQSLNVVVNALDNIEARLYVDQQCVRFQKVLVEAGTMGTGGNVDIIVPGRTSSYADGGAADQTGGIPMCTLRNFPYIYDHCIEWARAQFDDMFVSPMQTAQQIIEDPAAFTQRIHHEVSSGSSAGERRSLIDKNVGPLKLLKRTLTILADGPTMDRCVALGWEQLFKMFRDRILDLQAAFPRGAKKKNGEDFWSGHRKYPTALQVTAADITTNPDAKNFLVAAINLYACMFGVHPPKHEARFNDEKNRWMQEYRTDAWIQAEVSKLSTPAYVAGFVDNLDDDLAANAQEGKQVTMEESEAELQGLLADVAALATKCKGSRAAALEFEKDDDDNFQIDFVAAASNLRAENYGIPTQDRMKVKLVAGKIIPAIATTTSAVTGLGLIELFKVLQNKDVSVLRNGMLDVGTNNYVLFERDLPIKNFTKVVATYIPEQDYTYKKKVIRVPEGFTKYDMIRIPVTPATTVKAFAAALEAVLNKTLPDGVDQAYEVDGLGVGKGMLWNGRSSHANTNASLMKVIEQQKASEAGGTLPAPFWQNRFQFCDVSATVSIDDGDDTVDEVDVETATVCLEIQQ
Description: Leishmania donovani Ubiquitin Activating Enzyme (LdE1). Format: functional. The following applies: 30 µM.

Assay [3] has as its target AMP-activated protein kinase, AMPK (Homo sapiens) (UniProt P54646+O43741+P54619+Q9UGJ0+Q9Y478+Q13131+Q9UGI9). Description: AMP-dependent Kinase enzyme assay. An in vitro enzyme assay that detects ADP turnover that is directly proportional to AMPK activity. This uses naive AMPK that is activated during the assay with MK-8722. The following applies: 30 µM. Format: functional.

Assay [4] concerns the target Sialic acid-binding Ig-like lectin 9 (Homo sapiens) (UniProt Q9Y336). Description: Hs-Siglec9 ALPHAscreen SOP 20170721. The following applies: 10 µM. For orientation: Bead proximity is the source of the signal in Alpha formats.
The subject of the next assay is Trypanosoma cruzi. Put plainly: Trypanosoma cruzi phosphomannomutase and mannose-1-phosphate guanylyltransferase assay. It counts as functional. The following applies: 10 µM.
The target of assay [5] is T2, Arginase-2, mitochondrial (Homo sapiens) (UniProt P78540).
T2 sequence (whole entry): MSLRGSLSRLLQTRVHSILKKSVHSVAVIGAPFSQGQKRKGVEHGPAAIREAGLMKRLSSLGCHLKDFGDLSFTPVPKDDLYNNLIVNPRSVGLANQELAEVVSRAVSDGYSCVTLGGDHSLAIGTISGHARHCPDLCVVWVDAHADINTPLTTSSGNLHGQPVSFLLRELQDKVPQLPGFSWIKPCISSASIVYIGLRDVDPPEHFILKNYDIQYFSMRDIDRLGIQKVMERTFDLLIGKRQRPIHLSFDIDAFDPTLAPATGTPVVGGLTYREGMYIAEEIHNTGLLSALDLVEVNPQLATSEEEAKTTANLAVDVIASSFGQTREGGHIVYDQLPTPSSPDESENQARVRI
Put plainly: in vitro enzyme assay to detect the production of urea directly proportional to the activity of Arginase II. Further: in the data most compounds retested in dose-response had high values. It counts as functional. The following applies: 33.3 µM.

Assay [6] concerns the target T3, Proteasome subunit beta (Trypanosoma cruzi) (UniProt O96673).
T3 sequence (whole entry): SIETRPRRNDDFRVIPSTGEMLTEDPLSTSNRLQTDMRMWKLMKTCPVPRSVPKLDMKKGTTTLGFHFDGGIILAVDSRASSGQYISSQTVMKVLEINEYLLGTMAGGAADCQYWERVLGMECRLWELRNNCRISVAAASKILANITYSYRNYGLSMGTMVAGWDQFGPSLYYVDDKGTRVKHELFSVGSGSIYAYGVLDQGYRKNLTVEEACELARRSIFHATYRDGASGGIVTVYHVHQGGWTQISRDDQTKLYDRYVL
Description: Trypanosoma cruzi proteasome chymotrypsin-like activity (TcProtChymo) assay. Further: in the data most compounds retested in dose-response had high values. Format: functional. The following applies: 9.37 µM.

The species named for the next assay is Homo sapiens. Put plainly: To identify inhibition of the IFN signalling (Jak-Stat) pathway via expression of an eGFP reporter gene under the control of an IFN-stimulated response element (ISRE) containing MxA promoter. Format: functional. The following applies: 30 µM. A general note: Reporter assays use an easily measured gene product as a stand-in for the process of interest.

Assay [7] addresses T4, Tyrosyl-tRNA synthetase, putative (Trypanosoma cruzi (strain CL Brener)) (UniProt Q4DSP6).
T4 sequence (whole entry): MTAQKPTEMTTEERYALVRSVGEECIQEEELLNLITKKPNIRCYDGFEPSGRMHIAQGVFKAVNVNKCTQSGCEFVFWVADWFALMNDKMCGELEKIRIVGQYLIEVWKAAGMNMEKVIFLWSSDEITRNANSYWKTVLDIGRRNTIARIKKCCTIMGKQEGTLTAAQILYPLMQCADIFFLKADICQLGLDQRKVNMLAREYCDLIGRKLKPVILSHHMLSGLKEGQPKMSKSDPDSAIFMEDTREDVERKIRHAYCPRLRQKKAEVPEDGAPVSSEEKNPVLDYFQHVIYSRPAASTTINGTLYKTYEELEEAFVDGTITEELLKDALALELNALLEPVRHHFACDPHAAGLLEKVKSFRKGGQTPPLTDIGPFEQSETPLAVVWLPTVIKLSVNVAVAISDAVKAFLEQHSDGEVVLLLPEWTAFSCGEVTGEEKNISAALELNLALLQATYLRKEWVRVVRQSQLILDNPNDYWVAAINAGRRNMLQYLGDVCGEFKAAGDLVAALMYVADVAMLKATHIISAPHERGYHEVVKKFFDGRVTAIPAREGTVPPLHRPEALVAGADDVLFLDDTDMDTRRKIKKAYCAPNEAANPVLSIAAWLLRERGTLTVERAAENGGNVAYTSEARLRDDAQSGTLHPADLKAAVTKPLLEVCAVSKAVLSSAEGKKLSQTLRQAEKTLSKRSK
Description: Trypanosoma cruzi tyrosyl tRNA synthetase (TcYRS) _High Tyrosine SOP. Further: in the data most compounds retested in dose-response had high values. Format: functional. The following applies: 30 µM.

Assay [8] deals with T4, Tyrosyl-tRNA synthetase, putative (Trypanosoma cruzi (strain CL Brener)). Description: Trypanosoma cruzi tyrosyl tRNA synthetase (TcYRS) SOP. It counts as functional. The following applies: 30 µM.
Assay [9] concerns the target Chromo domain-containing protein 1 (Saccharomyces cerevisiae (strain ATCC 204508 / S288c) (Baker's yeast)) (UniProt P32657). Put plainly: ScCHD-1 Enzyme Inhibition Assay. Further: in the data most compounds retested in dose-response had high values. Format: functional. The following applies: 30 µM.

For some of these results: Measured potencies and affinities stand elsewhere.

Sequence of Protein translocase subunit SecA (Escherichia coli (strain K12)) (P10408 whole entry): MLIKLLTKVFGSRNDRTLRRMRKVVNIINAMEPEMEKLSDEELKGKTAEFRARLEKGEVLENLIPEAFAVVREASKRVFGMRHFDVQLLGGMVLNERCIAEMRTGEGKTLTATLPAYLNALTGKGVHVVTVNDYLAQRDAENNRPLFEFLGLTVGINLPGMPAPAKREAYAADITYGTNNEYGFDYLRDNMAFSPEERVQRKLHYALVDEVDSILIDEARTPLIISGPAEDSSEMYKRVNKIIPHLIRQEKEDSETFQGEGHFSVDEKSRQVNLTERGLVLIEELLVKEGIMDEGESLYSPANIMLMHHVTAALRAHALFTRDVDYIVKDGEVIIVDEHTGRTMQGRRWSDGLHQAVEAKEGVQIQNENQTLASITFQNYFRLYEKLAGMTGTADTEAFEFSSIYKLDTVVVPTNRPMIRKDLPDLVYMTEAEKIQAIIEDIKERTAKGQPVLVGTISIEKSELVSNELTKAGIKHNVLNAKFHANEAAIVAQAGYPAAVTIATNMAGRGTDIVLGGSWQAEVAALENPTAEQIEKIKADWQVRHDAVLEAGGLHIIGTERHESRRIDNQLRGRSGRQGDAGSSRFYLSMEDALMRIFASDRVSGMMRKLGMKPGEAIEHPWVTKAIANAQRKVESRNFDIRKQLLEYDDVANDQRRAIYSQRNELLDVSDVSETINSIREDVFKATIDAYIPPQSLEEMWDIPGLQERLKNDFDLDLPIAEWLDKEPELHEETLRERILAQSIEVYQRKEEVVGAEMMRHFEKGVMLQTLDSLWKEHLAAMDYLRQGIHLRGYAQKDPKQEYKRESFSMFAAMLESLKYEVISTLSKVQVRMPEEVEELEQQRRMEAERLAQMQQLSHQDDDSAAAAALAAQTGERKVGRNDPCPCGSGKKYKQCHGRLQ
Sequence of Sialic acid-binding Ig-like lectin 9 (Homo sapiens) (Q9Y336 whole entry): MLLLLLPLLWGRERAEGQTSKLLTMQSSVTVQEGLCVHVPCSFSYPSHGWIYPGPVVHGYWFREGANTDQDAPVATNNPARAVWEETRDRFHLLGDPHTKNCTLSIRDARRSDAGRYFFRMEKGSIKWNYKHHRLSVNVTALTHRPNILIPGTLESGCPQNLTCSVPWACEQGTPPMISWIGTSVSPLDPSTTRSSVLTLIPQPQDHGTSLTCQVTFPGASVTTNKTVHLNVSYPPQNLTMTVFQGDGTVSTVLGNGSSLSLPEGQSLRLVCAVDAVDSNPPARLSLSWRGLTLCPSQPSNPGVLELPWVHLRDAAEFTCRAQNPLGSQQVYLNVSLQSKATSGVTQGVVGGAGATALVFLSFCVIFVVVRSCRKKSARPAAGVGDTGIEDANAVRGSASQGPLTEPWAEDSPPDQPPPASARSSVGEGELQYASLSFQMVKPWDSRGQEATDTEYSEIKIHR
Sequence of Chromo domain-containing protein 1 (Saccharomyces cerevisiae (strain ATCC 204508 / S288c) (Baker's yeast)) (P32657 whole entry, the tested form may be a part): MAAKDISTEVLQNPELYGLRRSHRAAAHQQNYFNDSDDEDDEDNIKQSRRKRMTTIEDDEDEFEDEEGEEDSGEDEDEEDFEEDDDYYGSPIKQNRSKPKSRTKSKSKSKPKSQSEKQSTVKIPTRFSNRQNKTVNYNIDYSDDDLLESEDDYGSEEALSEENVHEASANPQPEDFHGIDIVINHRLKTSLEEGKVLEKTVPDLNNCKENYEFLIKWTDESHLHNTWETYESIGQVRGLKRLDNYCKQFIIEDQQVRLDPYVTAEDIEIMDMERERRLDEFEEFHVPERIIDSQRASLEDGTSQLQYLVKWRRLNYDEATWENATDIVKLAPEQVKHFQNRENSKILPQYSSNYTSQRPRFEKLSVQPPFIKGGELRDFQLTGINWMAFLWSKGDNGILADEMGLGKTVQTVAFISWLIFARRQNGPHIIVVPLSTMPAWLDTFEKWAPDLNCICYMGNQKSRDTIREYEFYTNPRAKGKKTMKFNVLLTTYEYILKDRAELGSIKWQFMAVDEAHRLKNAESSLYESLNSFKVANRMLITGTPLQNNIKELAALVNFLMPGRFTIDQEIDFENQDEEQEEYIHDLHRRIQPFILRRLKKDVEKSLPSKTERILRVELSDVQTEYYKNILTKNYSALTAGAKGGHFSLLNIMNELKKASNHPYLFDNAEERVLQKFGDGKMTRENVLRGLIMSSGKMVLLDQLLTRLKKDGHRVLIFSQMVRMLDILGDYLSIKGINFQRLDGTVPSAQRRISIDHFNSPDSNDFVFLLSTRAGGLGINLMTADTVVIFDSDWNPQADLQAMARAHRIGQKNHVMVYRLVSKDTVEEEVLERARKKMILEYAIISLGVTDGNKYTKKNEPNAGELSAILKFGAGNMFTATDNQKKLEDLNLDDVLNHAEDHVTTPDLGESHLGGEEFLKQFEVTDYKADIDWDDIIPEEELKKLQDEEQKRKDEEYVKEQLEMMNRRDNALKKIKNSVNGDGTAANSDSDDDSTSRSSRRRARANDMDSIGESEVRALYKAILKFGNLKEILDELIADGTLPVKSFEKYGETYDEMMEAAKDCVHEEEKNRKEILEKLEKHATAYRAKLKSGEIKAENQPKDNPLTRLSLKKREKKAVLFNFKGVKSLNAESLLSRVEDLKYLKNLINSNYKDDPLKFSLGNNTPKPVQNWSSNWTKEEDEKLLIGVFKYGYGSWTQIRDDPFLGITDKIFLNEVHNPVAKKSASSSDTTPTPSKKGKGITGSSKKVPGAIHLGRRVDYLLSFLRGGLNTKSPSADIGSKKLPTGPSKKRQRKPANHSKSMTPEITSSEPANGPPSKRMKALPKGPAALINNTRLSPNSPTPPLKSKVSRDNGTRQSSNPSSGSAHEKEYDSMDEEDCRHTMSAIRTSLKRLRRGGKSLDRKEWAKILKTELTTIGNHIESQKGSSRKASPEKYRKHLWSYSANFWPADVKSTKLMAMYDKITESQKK

For `O=S(=O)(c1ccccc1)N1CCN(CCn2ccnc2)CC1`, the Percent Effect is -6.59% in assay [1]; 2.74% in assay [2]; -6.09% in assay [3]; -6.85% in assay [4]; 0.979% in the assay with Trypanosoma cruzi; 3.64% in [5]. For the same compound, the Percent Effect in assay [6] is 7.28%; in the assay listed under Homo sapiens, 6.13%; in assay [7], 6.45%; in assay [8], 7.5%; in assay [9], -3.52%.
As for `CC(=O)N1CCCC(c2ccc(Nc3nc(C)cc(C)n3)cn2)C1` (stereo not drawn), the Percent Effect is -3.24% in assay [1]; 5.33% in assay [2]; 9.18% in assay [3]; 0.842% in [4]; -1.18% in the assay on Trypanosoma cruzi; 3.5% in assay [5]. In addition, the Percent Effect in assay [6] was -2.2%; in the assay listed under Homo sapiens it was 4.23%; in [7], 3.19%; in assay [8] it was 14.1%; in assay [9] it was -7.25%.
As to `CN(Cc1ccco1)C[C@H]1OC[C@@H]2CCN(Cc3nccs3)C[C@@H]21`, the Percent Effect was -6.74% in assay [1]; 16% in [2]; -3.04% in assay [3]; -3.48% in assay [4]; 5.41% in the assay with Trypanosoma cruzi; -45% in assay [5]. Moreover, the Percent Effect is 16.1% in assay [6]; 7.21% in the assay listed under Homo sapiens; 2.08% in [7]; 10% in assay [8]; -6.67% in [9].
As to `O=C(c1ccsc1)N1C[C@@H](CN2CCCC2)[C@@H](CO)C1`, the Percent Effect in assay [1] is -10%; in assay [2], 2.67%; in assay [3], -3.05%; in assay [4] it was -2.17%; with Trypanosoma cruzi it was -5.36%; in assay [5], -5.21%. The Percent Effect in [6] is 4.71%; in the assay listed under Homo sapiens, 2.13%; in [7], -1.64%; in assay [8], -1.24%; in [9] it was -4.1%.
Take `Cc1nn(C)c(C)c1C1CCCN1CCCc1nc2ccccc2o1` (stereo not drawn): the Percent Effect is -7.27% in [1]; 8.11% in assay [2]; -11.9% in assay [3]; 17.9% in assay [4]; 5.38% in the assay with Trypanosoma cruzi; -10% in assay [5]. Further, the Percent Effect is 8.47% in [6]; 13.8% in the assay listed under Homo sapiens; 11.3% in assay [7]; 23.5% in [8]; -12.9% in assay [9].
On to `Cn1cc(C2CC(=O)NC23CCN(c2ncc(F)cn2)CC3)cn1` (stereo not drawn), for which the Percent Effect in [1] is 0.954%; in assay [2] it was 16%; in [3], 3.9%; in [4], 5.28%; with Trypanosoma cruzi, -4.25%; in [5], -16.3%. Besides, the Percent Effect is 3.08% in assay [6]; 16.6% in the assay filed under Homo sapiens; 1.04% in assay [7]; 17.5% in assay [8]; -4.13% in assay [9].
For the compound `Cn1c(C2CC2)nc2c1CCN(CCOc1ccc(C#N)cc1)C2`, the Percent Effect is -3.25% in assay [1]; -15.6% in assay [2]; 4.37% in [3]; 6.69% in [4]; 2.43% in the assay with Trypanosoma cruzi; -1.07% in assay [5]. Moreover, the Percent Effect in assay [6] was 4.22%; in the assay listed under Homo sapiens it was -24.9%; in [7], 6.8%; in assay [8], 2.44%; in assay [9], -8.18%.
Turning to `Cn1ccnc1CN1CCN(c2ccc(C#N)cn2)CC1`, the Percent Effect in assay [1] was -0.525%; in assay [2] it was -67.6%; in assay [3], 39.5%; in [4], 9.32%; in the assay with Trypanosoma cruzi, 0.464%; in [5] it was 1.29%. Besides, the Percent Effect was 6.64% in assay [6]; 7.75% in the assay listed under Homo sapiens; 6.93% in assay [7]; 15.8% in [8]; -4.02% in assay [9].

The record behind these values is ChEMBL document CHEMBL3988442, “University of Dundee, Small-Polar-MMV Screening Library” (2021).
